Measurements published in the supplement of paper PMC10646978.
± gives the standard deviation.

What was measured:
Conditions in all cases: modulator concentration 10 µM
[1] = system: RAW-Dual (murine macrophage reporter line); test: NF-kB reporter (SEAP) activity fold change vs agonist alone; higher = enhanced NF-kB activity
How it was run: (§1)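 In 384-well plates holding 50 000 RAW-Dual murine macrophage reporter cells per well, compound at 10 μM final was pre-incubated for 1 hour at 37 °C, after which a PRR agonist was added overnight. Supernatant SEAP read with QUANTI-Blue at 620 nm absorbance reported NF-κB, and Lucia luciferase read with QUANTI-Luc luminescence reported IRF. Fold change values come from dividing each reporter signal by the mean of agonist-only control wells on the same plate, averaged over replicate plates with propagated errors.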

[2] = system: RAW-Dual (murine macrophage reporter line); test: IRF reporter (Lucia luciferase) activity fold change vs agonist alone; higher = enhanced IRF activity
How it was run: as §1

[3] = system: RAW-Dual (murine macrophage reporter line); test: viability score (confluency relative to resting cells, overnight) (fraction); higher = more viable, active = viable (0.7 or more)
How it was run: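 A compound met the cutoff when both of two confluency masks exceeded 70% of resting cells. Those masks were made with IncuCyte software from IncuCyte images of RAW-Dual macrophages treated overnight at 10 μM final. This is the basis of the viability score, which is confluency relative to resting cells.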

[4] = agonist: CpG ODN 1826 0.5 ug/mL

Row | Compound | NF-kB reporter [1, 4] | NF-kB reporter ([1]; agonist: LPS 0.1 ug/mL) | NF-kB reporter ([1]; agonist: MPLA […]) | IRF reporter ([2]; agonist: 3'3'-cGAMP 10 ug/mL) | IRF reporter ([2]; agonist: LPS 0.1 ug/mL) | IRF reporter ([2]; agonist: MPLA […]) | viability score [3]
1 | NC(=O)c1nc(F)cnc1O | 1.06 ± 0.25 | 1.04 ± 0.051 | 2.37 ± 1.4 | 0.897 ± 0.031 | 1.27 ± 0.14 | 1.39 ± 0.14 | 1.01 (active)
2 | CC(C)(Oc1ccc(CCNC(=O)c2ccc(-c3ccc(Cl)cc3)o2)cc1)C(=O)O | 1.09 ± 0.087 | 1.03 ± 0.078 | 0.976 ± 0.062 | 0.942 ± 0.067 | 1.39 ± 0.22 | 1.08 ± 0.1 | 1.01 (active)
3 | O=C(Nc1ccc(F)c([N+](=O)[O-])c1)c1cccs1 | 1.07 ± 0.072 | 1.2 ± 0.098 | 1.11 ± 0.067 | 0.964 ± 0.037 | 1.61 ± 0.14 | 1.37 ± 0.13 | 0.975 (active)
4 | CCS(=O)(=O)N1CCC(Oc2cc(C)nc(C)n2)CC1 | 1.23 ± 0.07 | 0.996 ± 0.086 | 0.963 ± 0.046 | 0.982 ± 0.05 | 1.05 ± 0.049 | 0.916 ± 0.093 | 0.997 (active)
5 | Cc1c(OCC(F)(F)F)ccnc1CS(=O)c1nc2ccccc2[nH]1 (configuration not stated) | 1 ± 0.16 | 0.915 ± 0.28 | 0.929 ± 0.063 | 0.699 ± 0.037 | 1.11 ± 0.3 | 1.07 ± 0.096 | 0.984 (active)
6 | CC(=O)O.CCN(CC)CC#CC1(O)CCCCC1 | 0.854 ± 0.083 | 0.981 ± 0.058 | 0.914 ± 0.059 | 0.902 ± 0.078 | 1.21 ± 0.14 | 1.06 ± 0.07 | 1.01 (active)
7 | NCC1OC(OC2C(CO)OC(OC3C(O)C(N)CC(N)C3OC3OC(CN)C(O)C(O)C3N)C2O)C(N)C(O)C1O.O=S(=O)(O)O (configuration not stated) | 1.21 ± 0.096 | 1.01 ± 0.074 | 1.13 ± 0.12 | 0.993 ± 0.031 | 1.22 ± 0.12 | 1.29 ± 0.18 | 1.02 (active)
8 | CCOc1ccc(Nc2oc(-c3ccc(COc4ccc(C)cc4)o3)nc2C#N)cc1 | 1.03 ± 0.082 | 0.717 ± 0.089 | 1.04 ± 0.099 | 0.998 ± 0.035 | 1.41 ± 0.24 | 1.67 ± 0.41 | 0.832 (active)
9 | CC(NCCC(c1ccccc1)c1ccccc1)c1ccccc1.Cl (configuration not stated) | 0.274 ± 0.11 | 0.64 ± 0.047 | 0.67 ± 0.075 | 0.735 ± 0.058 | 0.929 ± 0.13 | 1 ± 0.13 | 0.204 (inactive)
10 | O=C(NCC1CN(c2ccc(N3CCOCC3=O)cc2)C(=O)O1)c1ccc(Cl)s1 (configuration not stated) | 1.36 ± 0.18 | 1.09 ± 0.41 | 0.984 ± 0.063 | 0.898 ± 0.031 | 1.21 ± 0.43 | 1.03 ± 0.08 | 1 (active)
11 | C=CCNc1oc(Cc2cccc3ccccc23)nc1C#N | 0.818 ± 0.039 | 1.04 ± 0.091 | 1.13 ± 0.062 | 0.731 ± 0.036 | 1.16 ± 0.25 | 1.28 ± 0.4 | 0.952 (active)
12 | CCOC(=O)[C@H](CCc1ccccc1)N[C@@H](C)C(=O)N1CCC[C@H]1C(=O)O.O=C(O)/C=C\C(=O)O | 1.05 ± 0.09 | 1.01 ± 0.11 | 1 ± 0.054 | 1.01 ± 0.085 | 0.916 ± 0.04 | 0.868 ± 0.2 | 1 (active)
13 | CC(=O)N(C1=C(Nc2ccccc2)C(=O)c2ccccc2C1=O)c1ccccc1 | 2.44 ± 0.19 | 1.52 ± 0.098 | 2.64 ± 0.16 | 2.12 ± 0.063 | 5.77 ± 0.43 | 3.69 ± 0.39 | 0.334 (inactive)
14 | Cc1c(C(=O)OC(C)C)sc(NC(=O)C(F)(F)F)c1C(=O)OC(C)C | 1.4 ± 0.08 | 1.01 ± 0.076 | 1.05 ± 0.032 | 0.781 ± 0.028 | 0.937 ± 0.067 | 1.19 ± 0.22 | 0.993 (active)
15 | COc1cc2c(cc1OC)C(=O)NC1(CCCC1)C2 | 1.24 ± 0.095 | 0.958 ± 0.073 | 0.959 ± 0.092 | 0.819 ± 0.05 | 0.872 ± 0.11 | 0.911 ± 0.17 | 1.02 (active)
16 | Cc1[nH]c2ccc(Br)cc2c(=O)c1CN1CCCCC1 | 0.828 ± 0.092 | 0.97 ± 0.054 | 0.899 ± 0.054 | 0.951 ± 0.035 | 1.25 ± 0.17 | 0.92 ± 0.091 | 1 (active)
17 | CCCc1nc(-c2ccccc2)c(-c2ccc(OC)c(OC)c2)c(=O)[nH]1 | 0.803 ± 0.067 | 0.844 ± 0.1 | 1.06 ± 0.1 | 0.933 ± 0.057 | 1.46 ± 0.084 | 1.78 ± 0.16 | 1.01 (active)
18 | CCCCOC(=O)C1=C(C)NC2=C(C(=O)CCC2)C1c1cccc(C(F)(F)F)c1 (configuration not stated) | 0.981 ± 0.1 | 1.01 ± 0.057 | 0.939 ± 0.058 | 0.993 ± 0.025 | 1.56 ± 0.28 | 1.15 ± 0.17 | 1.01 (active)

Row | Compound | NF-kB reporter [1, 4] | NF-kB reporter ([1]; agonist: LPS 0.1 ug/mL) | NF-kB reporter ([1]; agonist: MPLA […]) | IRF reporter ([2]; agonist: 3'3'-cGAMP 10 ug/mL) | IRF reporter ([2]; agonist: LPS 0.1 ug/mL) | IRF reporter ([2]; agonist: MPLA […]) | viability score [3]
19 | COc1ccc(-c2csc(NC(=O)C3CC3)n2)cc1 | 1.1 ± 0.064 | 0.958 ± 0.078 | 1.05 ± 0.032 | 0.876 ± 0.032 | 1.05 ± 0.08 | 1.13 ± 0.26 | 0.988 (active)
20 | COC(CNS(=O)(=O)c1ccccc1Cl)c1cccc(F)c1 (configuration not stated) | 1.21 ± 0.074 | 1.04 ± 0.078 | 1.08 ± 0.038 | 0.849 ± 0.045 | 1.03 ± 0.055 | 0.736 ± 0.12 | 0.995 (active)
21 | CCCCOc1cc(C(=O)NCCN(CC)CC)c2ccccc2n1.Cl | 0.759 ± 0.17 | 1.04 ± 0.18 | 1.04 ± 0.067 | 0.776 ± 0.039 | 1.41 ± 0.41 | 1.82 ± 0.14 | 0.93 (active)
22 | COc1ccc(Nc2nc(Nc3ccc(F)cc3)nc(N3CCOCC3)n2)cc1OC | 0.409 ± 0.059 | 1.61 ± 0.14 | 2.96 ± 0.16 | 0.413 ± 0.036 | 1.36 ± 0.17 | 2.15 ± 0.54 | 0.905 (active)
23 | CC(C)c1ccc(OCC(=O)NCc2nnc3n2CCC(C(F)(F)F)C3)cc1 (configuration not stated) | 1.24 ± 0.094 | 1.05 ± 0.08 | 0.988 ± 0.06 | 0.99 ± 0.074 | 1.1 ± 0.075 | 1.05 ± 0.13 | 0.996 (active)
24 | CCc1nc(N)nc(N)c1-c1ccc(Cl)cc1 | 1.23 ± 0.11 | 1.07 ± 0.054 | 1.03 ± 0.054 | 0.941 ± 0.052 | 0.974 ± 0.07 | 0.865 ± 0.075 | 0.964 (active)
25 | CC(=O)Nc1nc(C2CC2)cc(-c2ccco2)c1C#N | 1.38 ± 0.23 | 1.09 ± 0.09 | 1.02 ± 0.08 | 0.937 ± 0.026 | 1.16 ± 0.12 | 1.17 ± 0.12 | 1 (active)
26 | S=C(NC12CC3CC(CC(C3)C1)C2)N1CCOCC1 | 1.14 ± 0.11 | 1.06 ± 0.074 | 1.07 ± 0.039 | 1.01 ± 0.13 | 1.07 ± 0.1 | 1.15 ± 0.12 | 1 (active)
27 | Cc1ccc(-c2cc(-c3ccccc3)nc(NN=Cc3ccc(Br)cc3)n2)cc1 | 0.976 ± 0.18 | 1.08 ± 0.084 | 1.01 ± 0.12 | 1.11 ± 0.031 | 1.07 ± 0.1 | 1.4 ± 0.21 | 0.997 (active)
28 | O=C(C=Cc1cccnc1)c1cc2ccc1CCc1ccc(cc1)CC2 | 1.03 ± 0.058 | 0.76 ± 0.071 | 0.752 ± 0.05 | 0.639 ± 0.023 | 0.998 ± 0.063 | 1.03 ± 0.35 | 1.01 (active)
29 | Cc1cncc(CN2CCC(=C3c4ccc(Cl)cc4CCc4cccnc43)CC2)c1.O=C(O)/C=C/C(=O)O | 1.46 ± 0.14 | 1.19 ± 0.096 | 1.73 ± 0.23 | 0.931 ± 0.097 | 0.799 ± 0.092 | 1.29 ± 0.16 | 1 (active)
30 | O.S=c1nc[nH]c2nc[nH]c12 | 0.844 ± 0.037 | 0.902 ± 0.1 | 0.989 ± 0.11 | 0.768 ± 0.035 | 1.23 ± 0.28 | 1.36 ± 0.57 | 0.994 (active)
31 | O=C(CC12CC3CC(CC(C3)C1)C2)N1CCCCC1 | 0.863 ± 0.064 | 0.99 ± 0.11 | 0.949 ± 0.056 | 1.1 ± 0.037 | 1.53 ± 0.1 | 1.23 ± 0.15 | 0.911 (active)
32 | COC(=O)C1=C(C)N(c2ccc(Br)cc2)C(=O)C1=Cc1ccc(O)cc1 | 1.12 ± 0.088 | 0.956 ± 0.1 | 0.93 ± 0.057 | 0.468 ± 0.035 | 1.31 ± 0.16 | 1.05 ± 0.065 | 1.01 (active)
33 | CN(C)CCC(c1ccccc1)c1ccccn1.O=C(O)/C=C\C(=O)O (configuration not stated) | 0.373 ± 0.016 | 0.227 ± 0.018 | 0.65 ± 0.036 | 0.0231 ± 0.0026 | 0.0283 ± 0.0046 | 0.0354 ± 0.0064 | 0.377 (inactive)
34 | Oc1ccc(CN2CCOCC2)cc1 | 1.05 ± 0.17 | 1.08 ± 0.094 | 0.971 ± 0.09 | 0.939 ± 0.06 | 1.24 ± 0.14 | 1.25 ± 0.13 | 0.995 (active)
35 | O=C(c1cccs1)c1nc2c(n1O)CCCCC2 | 1.01 ± 0.079 | 1.02 ± 0.076 | 0.967 ± 0.069 | 0.992 ± 0.056 | 1.17 ± 0.18 | 0.858 ± 0.085 | 0.899 (active)
36 | Cc1nc(-c2ccc(OCC(C)C)c(C#N)c2)sc1C(=O)O | 0.891 ± 0.14 | 0.957 ± 0.34 | 1.02 ± 0.065 | 0.883 ± 0.048 | 0.973 ± 0.3 | 1.06 ± 0.22 | 1 (active)
